Values joined by “and” are separate entries in the source; they are usually repeats but may differ in a detail not shown here. Equal values may be shown once. Active and inactive are the calls of the source. Rule for the calls: active = hit-call score of the fitted dose curve at least 0.9, where 1 is the maximum; inactive = score below 0.9.
read-out: Monokine induced gamma interferon (MIG), CXCL9 (gene 4283); assay: BSK_SAg_MIG: BioMAP Diversity Plus: SAg Assay for Monokine induced gamma interferon (MIG) Biomarker Activity (AID 2283092); conditions: primary human HUVEC with PBMC; actives raise or lower the signal
Experimental: BSK_SAg is a cell-based, multiplexed-readout assay that uses umbilical vein endothelium and peripheral blood mononuclear cells, a human vascular primary cell co-culture, with measurements taken at 24 hours after chemical dosing in a 96-well plate.BSK_SAg_MIG is an assay component measured in the BSK_SAg assay. It measures MIG antibody related to regulation of gene expression using ELISA technology.Data from the assay component BSK_SAg_MIG was analyzed into 1 assay endpoint. This assay endpoint, BSK_SAg_MIG, was analyzed with bidirectional fitting relative to DMSO as the negative control and baseline of activity. Using a type of binding reporter, gain or loss-of-signal activity can be used to understand changes in the signaling as they relate to the gene CXCL9. Furthermore, this assay endpoint can be referred to as a primary readout, because this assay has produced multiple assay endpoints where this one serves a signaling function. To generalize the intended target to other relatable targets, this assay endpoint is annotated to the cytokine intended target family, where the subfamily is chemotactic factor.
The levels of cell surface (or secreted, indicated by the prefix "s") biomarker endpoints were measured by ELISA. Overt cytotoxicity to cells in confluent adherent cultures (all systems other than the BT system) was assessed by measuring total protein levels using sulforhodamine B (SRB) staining in parallel cultures at the time of biomarker measurements, indicated as SRB endpoints. For proliferation assays for adherent cell types, individual cell types are cultured at sub-confluence and relative cell numbers quantified by SRB staining at time points optimized for each system (48 h: 3C and CASM3C systems; 72 h: BT and HDF3CGF systems; 96 h: SAg system). SRB was performed by staining cells with 0.1% SRB after fixation with 10% TCA and reading wells at 560 nm.Viability and proliferation of PBMC (T cells) was quantified by Alamar Blue reduction for the SAg and BT systems. For PBMC viability (referred to as PBMC Cytotoxicity within the assay endpoint names), cells were plated (75,000/well in a 96-well plate) and then chemical samples added for 1 h before addition of activators, SEB and TSST-1 (20 ng/mL final concentration each). Cells were incubated for 90 h. Then, Alamar Blue (20 uL/well) (Invitrogen, Cat DAL1100) was added for 6 h, and the plates were read with a fluorescence microplate reader at 546/580 nm (excitation/emission). For PBMC proliferation, cells were plated and activated as above but incubated for only 16 h prior to addition of Alamar Blue. Plates were read after 6 h.

| Structure (SMILES) | AC50 | outcome |
| --- | --- | --- |
| CCCCC/C=C\C/C=C\CCCCCCCC(=O)OC | 31.4 µM (active) | – |
| S=C(NC1CCCCC1)NC1CCCCC1 | – | inactive |
| C=C[Si](OC(C)=O)(OC(C)=O)OC(C)=O | – | inactive |
| COc1ccc2nc(N)sc2c1 | – | inactive |
| C=CC=CC=CCCCCC | – | inactive |
| c1ccc2c(c1)ccc1cc3c(ccc4ccccc43)cc12 | – | inactive |
| CCCCC(CC)COCC1CO1 (stereo unspecified) | – | inactive |
| CCCCC(CC)COC(=O)c1ccccc1O (stereo unspecified) | – | inactive |
| CC(C)C(=O)C(C)C | – | inactive |
| O=Nc1ccc(O)cc1 | – | inactive |
| CO[Si](OC)(OC)c1ccccc1 | – | inactive |
| c1ccc(-c2ccccn2)nc1 | – | inactive |
| N#[N+]c1ccc2c(S(=O)(=O)[O-])cccc2c1O | – | inactive |
| C=CC(=O)OCC(Br)CBr (stereo unspecified) | 20 µM (active) | – |
| C/C=C\C/C=C/CCCCCCCCOC(C)=O | – | inactive |
| CCCCNc1ccc(NCCCC)c2c1C(=O)c1ccccc1C2=O | – | inactive |
| CC(C)(c1cc(Br)c(OCCO)c(Br)c1)c1cc(Br)c(OCCO)c(Br)c1 | – | inactive |
| CCOC(=O)c1ccccc1C(=C1C=C(Br)C(=O)C(Br)=C1)c1cc(Br)c(O)c(Br)c1 | 22.2 µM (active) and 23 µM (active) | – |

| Structure (SMILES) | AC50 | outcome |
| --- | --- | --- |
| CN1C(=O)N(C)C(O)C1O (stereo unspecified) | – | inactive |
| C=CCOCC(O)CCl (stereo unspecified) | – | inactive |
| c1ccc2c(c1)ccc1ncccc12 | – | inactive |
| C=CCOc1c(Br)cc(Br)cc1Br | – | inactive |
| O=C(c1ccc(O)cc1)c1ccc(O)cc1O | – | inactive |
| CCCCCCCCc1ccc(Nc2ccc(CCCCCCCC)cc2)cc1 | – | inactive |
| CCO[Si](C)(OCC)OCC | – | inactive |
| O=C(Cl)c1cc(C(=O)Cl)cc(C(=O)Cl)c1 | 34.2 µM (active) | – |
| O=C(Nc1ccccc1SSc1ccccc1NC(=O)c1ccccc1)c1ccccc1 | – | inactive |
| Nc1ccc(N)c(Cl)c1 | 30.4 µM (active) and 31.3 µM (active) | – |
| CCO[Si](CCCN=C=O)(OCC)OCC | – | inactive |
| CCCCCCCCCCCCCCCC[N+](C)(C)CC | 3.51 µM (active) | – |
| CC1OC1C1CCC2(C)OC2C1 (stereo unspecified) | – | inactive |
| O=C1CCCN1CCO | – | inactive |
| C#CC1(O)CC[C@H]2[C@@H]3CCC4=CCCC[C@@H]4[C@H]3CC[C@@]21C (stereo partly specified) | 31.8 µM (active) | – |
| COCc1c(C(C)C)nc(C(C)C)c(/C=C/[C@@H](O)C[C@@H](O)CC(=O)O)c1-c1ccc(F)cc1 | – | inactive |
| O=c1c2ccccc2oc2ccccc12 | – | inactive |
| CCOc1nc(F)cc2nc(S(=O)(=O)Nc3c(Cl)cccc3C(=O)OC)nn12 | – | inactive |

Reference: PubChem BioAssay (EPA / NIEHS)
